# Results as given in PubChem BioAssay (NCATS).
# Records with an inconclusive call do not appear. Activity calls are given as the source filed them. The call rests on the fitted dose curve; in most records, active means well fitted inhibition curve with a large enough effect; inconclusive means small, poorly fitted or top-dose-only effect; inactive means no such curve, though single readings can be large or run the other way.
# Test: NS1 protein of Zika virus - qHTS assay to identify small molecule inhibitors in human HEK 293 cells (AID 1347053);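 further: plate controls were infected untreated cells for no effect and uninfected cells for full effect; nearly all actives have a fitted effect of over 55% in size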
# Conditions: HEK293 ZIKV MR766 infection, NS1 TR-FRET, 24 h; series mostly up to 46.1 µM; activity change, negative = inhibition: at the top concentration
# Text: National Center for Advancing Translational Sciences [NCATS]
# Johns Hopkins University School of Medicine
# The non-structural 1 (NS1) protein of zika virus is known to associate with the viral replication complex. This cell-based TR-FRET ZIKV NS-1 assay measures the increased NS-1 protein in human HEK 293 cells after a 24-hour Zika virus infection by a TR-FRET assay readout. A decrease in the Time-resolved fluorescence energy transfer (TR-FRET) signal in this assay by small molecule treatment indicates an inhibitory effect of the small molecule on the expression of Zika virus NS1 correlating with Zika virus replication.
# HEK 293 cells were cultured in EMEM (ATCC, Cat. # 30-2003) medium with 10% fetal bovine serum (GE healthcare Life Sciences, Cat. # SH30071.03), and 1% Pen/Strep (Gibco, Cat. # 15140-122). Cells were seeded in the assay plate and incubated at 37 C with 5% CO2 for 20 hours. Compounds were added to cells and incubated for one hour before addition of ZIKV MR766 strain solution to cells (MOI = 0.5). After an incubation at 37 C for 24 hours, the reagent mixture of TR-FRET ZIKV NS1 assay using two anti-ZIKV NS1 antibodies was added to assay plates. The TR-FRET signals in assay plates were measured using an Envision plate reader (PerkinElmer). Data were normalized by using the cell-containing wells without ZIKV as a negative control (0% NS-1) and wells containing ZIKV infected cells as a positive control (100% NS-1 level).
row,SMILES,"activity change, negative = inhibition"
1,c1ccc2c(c1)CCC[C@H]2Nc1nc2ccccc2[nH]1,6.5% (inactive)
2,CCCCCCCC/C=C\CCCCCCCC(=O)NCCc1ccc(O)c(O)c1,2.32% (inactive)
3,CCCn1c(=O)c2[nH]c(C3CCCC3)nc2n(CCC)c1=O,7.36% (inactive)
4,O=C(O)[C@H]1NCCC[C@H]1C(=O)O,-14.2% (inactive)
5,CCC1(O)CC2CN(CCc3c([nH]c4ccccc34)[C@@](C(=O)OC)(c3cc4c(cc3OC)N(C=O)C3[C@]45CCN4CC=C[C@@](CC)([C@@H](OC(C)=O)[C@]3(O)C(=O)OC)[C@H]45)C2)C1 (stereo not given in full),7.28% (inactive)
6,N#C/C(=C\c1ccc(O)c(O)c1)C(=O)NCCCNC(=O)/C(C#N)=C/c1ccc(O)c(O)c1,-4.34% (inactive)
7,CN1CCCC1CCOC(C)(c1ccccc1)c1ccc(Cl)cc1 (stereo not given),0.42% (inactive)
8,N#Cc1cc([N+](=O)[O-])c2sc(C(N)=O)[n+]([O-])c2c1,11.9% (inactive)
9,C=CC1(C)CC(=O)C2(O)C(C)(O1)C(OC(C)=O)C(O)C1C(C)(C)CCC(O)C12C (stereo not given),-17.2% (inactive)
10,O=C(O)Cc1ccc(O)c(O)c1,-21.1% (inactive)
11,CCCCCCCCCC[Si](C)(C)CCC(=O)NC(Cc1ccc(C)cc1)c1ccccc1 (stereo not given),4.99% (inactive)
12,COc1ccc2c(c1)c(CC(=O)O)c(C)n2Cc1ccc(Cl)cc1,-4.24% (inactive)
13,NC(Cc1cccc(-c2ccccc2CP(=O)(O)O)c1)C(=O)O (stereo not given),-1.58% (inactive)
14,Clc1nccc2c1ccc1ccccc12,0.319% (inactive)
15,C#CC(N)CCC(=O)O (stereo not given),-14% (inactive)
16,CC(C)Cn1c(=O)n(C)c(=O)c2[nH]cnc21,-17.6% (inactive)
17,CC(=O)N[C@@H](Cc1c[nH]c2ccccc12)C(=O)OCc1cc(C(F)(F)F)cc(C(F)(F)F)c1,2.89% (inactive)
18,O=C(O)C1=CCCN(CCON=C(c2ccccc2)c2ccccc2)C1,7.9% (inactive)
19,CCCCCCCCCCCCCCCCCCOC[C@H](COP(=O)([O-])OCC[N+](C)(C)C)OC,1.13% (inactive)
20,N=S(=O)(O)Cc1noc2ccccc12,-2.26% (inactive)

row,SMILES,"activity change, negative = inhibition"
1,O=C(O)C1=CC(=C(c2ccc(O)c(C(=O)O)c2)c2ccc(O)c(C(=O)O)c2)C=CC1=O,11.8% (inactive)
2,N[C@@H](CS(=O)O)C(=O)O,0.888% (inactive)
3,NC(=O)CNCCC(c1ccccc1)c1ccccc1,-23.9% (inactive)
4,c1ccc(C(NCCNC(c2ccccc2)c2ccccc2)c2ccccc2)cc1,-10.6% (inactive)
5,NCCCCN=C(N)N,-3.81% (inactive)
6,C[C@@]1(C2CCCC2)Cc2cc(OCC(=O)O)c(Cl)c(Cl)c2C1=O,5.15% (inactive)
7,O=C(O)C1=CCNCC1,-14.3% (inactive)
8,C[C@H](O)C(=O)C1=Nc2c(nc(N)[nH]c2=O)NC1,-1.73% (inactive)
9,O=C(O)/C=C/c1ccc(O)c(O)c1,-17.2% (inactive)
10,Oc1cc2c(cc1O)C(c1ccccc1)CNCC2 (stereo not given),-21% (inactive)
11,CNc1cc(NS(=O)(=O)c2ccc(N)cc2)nc(NC)n1,-26.2% (inactive)
12,COc1cccc(OC)c1OCCNCC1CSc2ccccc2O1 (stereo not given),3.74% (inactive)
13,CCCCCCC/C=C\CCCCCCCCC(=O)O,-19.5% (inactive)
14,CCCCS(=N)(=O)CC[C@H](N)C(=O)O (stereo not given in full),-1.97% (inactive)
15,C=C1C[C@@]23CC[C@H]4[C@@](C)(CCC[C@@]4(C)C(=O)O)[C@@H]2CC[C@]1(O)C3,-6.3% (inactive)
16,CN[C@H](CC(=O)O)C(=O)O,-8.56% (inactive)
17,O=C(O)c1cccnc1C(=O)O,-24.4% (inactive)
18,O=C1Nc2ccc(I)cc2/C1=C/c1cc(Br)c(O)c(Br)c1,-4.19% (inactive)
19,O=c1ccc2c(OCCCCc3ccccc3)c3ccoc3cc2o1,-2.17% (inactive)
20,NC[C@@H]1O[C@H](c2ccccc2)Cc2c1ccc(O)c2O,8.47% (inactive)
